PubChem BioAssay AID652054 (National Center for Advancing Translational Sciences (NCATS), 2013)
In all, about 360,000 compounds went through this assay and about 9,100 (2.5%) were called active. Inconclusive results (about 4%) are left out. No stated cut-off is given here; in the data, active means max response below about -50%; inconclusive means no clear call, values can overlap the other calls; inactive means above that. This excerpt belongs to a sample that is enriched for actives.

biological target: D(3) dopamine receptor (Homo sapiens) (UniProt P35462); test: qHTS of D3 Dopamine Receptor Antagonist: qHTS; conditions: D3R cells, DiscoveRx beta-arrestin luminescence, antagonist mode; hits give low values
Source text: D3 DARs represent a very important target for the treatment of several neuropsychiatric disorders. Indeed, one of the most promising therapeutic applications for the D3 DAR is in the area of addiction and related disorders. […] These findings have been observed with a number of addictive substances including cocaine, amphetamine, nicotine, and alcohol. […] Antagonism of the D3 DAR may also be therapeutic in the treatment of schizophrenia or psychosis. […] Since the D3 DAR is expressed in areas of the CNS associated with the control of mood and emotion, it has been hypothesized that selective antagonism of the D3 DAR may be effective in treating psychosis without inducing the motor side effects typically seen with D2 DAR antagonists.
This part of the project aims to discover novel antagonist.
NIH Chemical Genomics Center [NCGC]
NIH Molecular Libraries Probe Centers Network [MLPCN]
Assay Submitter (PI): David Sibley, NINDS
Freshly passaged cells are plated in 1536 well white, solid bottom plates at a density of 1500 cells/well in 3microl of complete media. After an overnight incubation at 37 degrees C in 5% CO2, cells are loaded with 23nl of test compound from the compound library (as well as dopamine controls) using a 1536 pintool and incubated at 37 degrees C for 90 minutes. Two microliters of DiscoveRx reagent is then added to all cells, and they are incubated for an additional 30 - 60 minutes at room temperature. Following incubation, luminescence is measured on a ViewLux CCD-based luminometer reader using a 20 sec exposure time.
On the % scale 0 is the no-effect control and ±100 the full control effect.

D(3) dopamine receptor (Homo sapiens), sequence (P35462 whole entry, looked up): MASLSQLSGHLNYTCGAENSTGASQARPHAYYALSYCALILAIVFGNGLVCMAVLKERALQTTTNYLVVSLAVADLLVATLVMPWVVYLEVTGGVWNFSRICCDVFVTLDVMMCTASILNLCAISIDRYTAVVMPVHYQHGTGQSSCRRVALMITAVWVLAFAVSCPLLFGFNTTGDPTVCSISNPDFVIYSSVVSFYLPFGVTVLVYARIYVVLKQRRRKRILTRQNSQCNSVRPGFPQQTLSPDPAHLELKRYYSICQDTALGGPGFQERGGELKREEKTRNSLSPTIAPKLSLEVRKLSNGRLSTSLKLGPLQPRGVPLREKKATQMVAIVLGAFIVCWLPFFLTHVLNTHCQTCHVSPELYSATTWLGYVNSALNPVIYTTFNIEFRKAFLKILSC

Q: Which max response, negative = inhibition does the source give for `COC(=O)[C@@]12C[C@@H](CC(=O)NCc3cccc(C(F)(F)F)c3)C(=O)N(Cc3ccco3)C1=CCC(C)(C)C2` here?
A: -1.5% (inactive)

Q: `O=C(/C=C\c1ccc2c(c1)OCO2)NC1(C(=O)Nc2ccc3c(c2)OCCO3)CCCCC1` was tested. Which max response, negative = inhibition did it give?
A: -59.6% (active)

Q: For `OC[C@H]1O[C@@H](c2nc(-c3nc(-c4ccc(F)cc4)no3)cs2)[C@H](O)[C@@H](O)[C@H]1O`, which max response, negative = inhibition is on record?
A: 0% (inactive)

Q: Which max response, negative = inhibition does the source give for `Cc1cccc(NC(=S)NCCN(C2CCCCC2)C2CCCC2)c1` here?
A: -65.7% (active)

Q: `CCC(C(=O)Nc1ccc2c(c1)OCCO2)c1ccccc1` (stereo unspecified) was tested. Which max response, negative = inhibition did it give?
A: -13.2% (inactive)

Q: For `CCC(C)NCCOCCOc1ccc(Br)cc1C` (stereo unspecified), which max response, negative = inhibition is on record?
A: -71.5% (active)

Q: Which max response, negative = inhibition does the source give for `COC(=O)c1ccc2nc(-c3ccc(Cl)cc3)c(Cc3cccc(F)c3)n2c1` here?
A: 88.8% (inactive)

Q: `COc1ccc(C(C(=O)Nc2c(C)cccc2C)N2CCN(c3ccc(C)cc3)CC2)cc1` (stereo unspecified) was tested. Which max response, negative = inhibition did it give?
A: 11.5% (inactive)

Q: For `CCOC(=O)c1cc(-c2sc(NC(=O)c3ccccc3)nc2C)n(CCO)n1`, which max response, negative = inhibition is on record?
A: -12.9% (inactive)

Q: How did the max response, negative = inhibition turn out when `Nc1nc2cc(Cl)ccc2n1N` was run?
A: 0% (inactive)

Q: With `CCN(CCN(C)C)C(=O)c1ccc2nc(C)c(N(C)C(=O)CCc3ccccc3)n2c1` as the compound, how does the max response, negative = inhibition read?
A: 14.8% (inactive)

Q: For `CCn1c(-c2ccncc2)n[nH]c1=S`, which max response, negative = inhibition is on record?
A: 0.921% (inactive)

Q: `Clc1ccc(-c2cccc3nccn23)cc1` was tested. Which max response, negative = inhibition did it give?
A: 0% (inactive)

Q: For `CC(C)c1cc(Cn2c3ccccc3c(=O)n2C(C)Cn2cc(C3CC3)nn2)on1` (stereo unspecified), which max response, negative = inhibition is on record?
A: 0.832% (inactive)

Q: For `CN(c1ccc(C(=O)NCc2ccccn2)cc1)S(C)(=O)=O`, which max response, negative = inhibition is on record?
A: -116% (active)

Q: How did the max response, negative = inhibition turn out when `COc1ccc(C(O)C(O)(C(=O)OC(C)C)c2ccc(C)cc2)cc1` (stereo unspecified) was run?
A: -17.4% (inactive)

Q: With `Nc1cc(=O)c2[nH]cnc2[nH]1` as the compound, how does the max response, negative = inhibition read?
A: 15.5% (inactive)

Q: For `CCCCCNC(=O)C(c1ccc(OC)cc1)n1c(=O)c(-c2ccccc2)nc2ccccc21` (stereo unspecified), which max response, negative = inhibition is on record?
A: 3.45% (inactive)

Q: How did the max response, negative = inhibition turn out when `Cc1cccc(N(CC(O)CN(C)C)S(=O)(=O)c2ccccc2)c1` (stereo unspecified) was run?
A: 0.407% (inactive)

Q: With `CCN(CC)CCC(c1cc(OC)c(OC)c(OC)c1)c1c(OC)cc(OC)c2c(-c3ccccc3)cc(=O)oc12` (stereo unspecified) as the compound, how does the max response, negative = inhibition read?
A: 15.7% (inactive)

Q: `OC(c1ccc(Cl)c(F)c1)c1ncc(-c2ccccc2Cl)[nH]1` (stereo unspecified) was tested. Which max response, negative = inhibition did it give?
A: -18% (inactive)

Q: `COc1cc(C)c(C)cc1S(=O)(=O)N1CCCc2ccccc21` was tested. Which max response, negative = inhibition did it give?
A: -64.6% (active)

Q: Which max response, negative = inhibition does the source give for `O=C(C(c1ccccc1)c1ccccc1)N1CCN(CC(O)COc2ccccc2)CC1` (stereo unspecified) here?
A: -23.3% (inactive)

Q: For `CC(C)(C)S(=O)N1Cc2cc(C(=O)NCCCN3CCOCC3)nc(-c3cccc(-c4cc5ccccc5o4)c3)c2[C@H]1CCO` (stereo partly specified), which max response, negative = inhibition is on record?
A: 9.3% (inactive)

Q: Which max response, negative = inhibition does the source give for `Cc1ccc(S(=O)(=O)Nc2nc3ccccc3nc2N2CCc3ccccc3C2)cc1` here?
A: -50.8% (active)

Q: Which max response, negative = inhibition does the source give for `CNC(=O)C1CN(C(=O)c2cccc(S(=O)(=O)N3CCc4ccccc43)c2)c2ccccc2O1` (stereo unspecified) here?
A: -27.2% (inactive)

Q: For `Cc1ccc(C(=O)NCC(=O)NC2CC2)cc1`, which max response, negative = inhibition is on record?
A: -5.92% (inactive)

Q: With `Cc1cc(C)c(S(=O)(=O)NN=C2c3ccccc3[C@H]3Cc4csc[n+]4[C@@H]23)c(C)c1` as the compound, how does the max response, negative = inhibition read?
A: 8.56% (inactive)

Q: How did the max response, negative = inhibition turn out when `Cn1cc(Cl)c(C(=O)NNC(=S)Nc2cccc(Cl)c2)n1` was run?
A: -24.3% (inactive)

Q: `Cc1cc(C)n(CC(O)CN(c2ccccc2)S(=O)(=O)c2ccc3ccccc3c2)n1` (stereo unspecified) was tested. Which max response, negative = inhibition did it give?
A: 10.5% (inactive)

Q: How did the max response, negative = inhibition turn out when `Cc1cc(Cl)ccc1-c1nc(NCCN(C)C)nc2ccsc12` was run?
A: -28.3% (inactive)

Q: How did the max response, negative = inhibition turn out when `COCCNC(=O)C1C(=O)Nc2ccccc2C(=O)N1c1ccc2c(c1)OCCO2` (stereo unspecified) was run?
A: 5.54% (inactive)

Q: With `Cc1c(C(=O)NCc2ccc(C#N)cc2)sc(=O)n1Cc1ccc(C(=O)N(C)C)cc1` as the compound, how does the max response, negative = inhibition read?
A: 16.1% (inactive)

Q: Which max response, negative = inhibition does the source give for `CCc1cccc(C)c1NC(=O)COC(=O)Cc1ccsc1` here?
A: -57.7% (active)

Q: For `COCCCNc1nc2ccccc2nc1NS(=O)(=O)c1ccc(F)cc1`, which max response, negative = inhibition is on record?
A: 0.291% (inactive)

Q: `CCOC(=O)c1c(S(=O)(=O)NCC(=O)Nc2ccc(C)cc2)c(C)n(C)c1C` was tested. Which max response, negative = inhibition did it give?
A: -0.327% (inactive)

Q: How did the max response, negative = inhibition turn out when `Cc1ccc(-c2nnc(CN3CCN(C)CC3)o2)cc1` was run?
A: 0% (inactive)

Q: For `C[C@@H](NC(=O)OC(C)(C)C)c1nnc(S(=O)(=O)Cc2ccccc2)o1`, which max response, negative = inhibition is on record?
A: -110% (active)

Q: For `COc1cc2[nH]c(=O)n(CCC(=O)NC3CCN(Cc4ccccc4)CC3)c(=O)c2cc1OC`, which max response, negative = inhibition is on record?
A: -7.24% (inactive)

Q: Which max response, negative = inhibition does the source give for `Cc1nc2ccc(C(=O)N/N=C/c3ccc(O)cc3)cc2[nH]1` here?
A: -78.1% (active)

Q: How did the max response, negative = inhibition turn out when `CCOC(=O)N1CCN(S(=O)(=O)c2ccc(Br)cc2)CC1` was run?
A: 8.1% (inactive)

Q: For `O=C(NCc1ccccc1)C1c2ccccc2OCC(=O)N1C1CC1` (stereo unspecified), which max response, negative = inhibition is on record?
A: 3.07% (inactive)

Q: How did the max response, negative = inhibition turn out when `NS(=O)(=O)c1ccc(CNC(=O)c2cc(S(=O)(=O)N3CCOCC3)ccc2N2CCCC2)cc1` was run?
A: 0% (inactive)

Q: `Cc1ccc(OCC(=O)Oc2ccccc2[N+](=O)[O-])cc1` was tested. Which max response, negative = inhibition did it give?
A: 0.0069% (inactive)

Q: With `COc1ccc(NC(=O)CCn2ccnc2)c(OC)c1` as the compound, how does the max response, negative = inhibition read?
A: -22.6% (inactive)

Q: Which max response, negative = inhibition does the source give for `CCNC(=S)Nc1ccc2c(c1)c(=O)n(C)n2Cc1ccc(Cl)cc1` here?
A: 8.41% (inactive)

Q: Which max response, negative = inhibition does the source give for `CC(C)C1Cc2[nH][nH]c(=O)c2C(c2ccc(Cl)cc2)O1` (stereo unspecified) here?
A: -0.765% (inactive)

Q: Which max response, negative = inhibition does the source give for `CCOC(=O)C1CCN(C(=O)COc2cccc3ccccc23)CC1` here?
A: 2.44% (inactive)

Q: How did the max response, negative = inhibition turn out when `COCCCn1cc(CN2CC(N(C)C)CS2(=O)=O)nn1` (stereo unspecified) was run?
A: -10.8% (inactive)

Q: For `C[C@H]1CN([C@@H](C)CO)C(=O)c2cc(-c3cccc(F)c3)cnc2O[C@@H]1CN(C)S(C)(=O)=O`, which max response, negative = inhibition is on record?
A: 17.3% (inactive)

Q: Which max response, negative = inhibition does the source give for `CCc1cc(C(=O)c2ccc(OC)cc2)c(NC(=O)CN2CCN(C)CC2)s1` here?
A: -7.92% (inactive)

Q: With `Cc1ccc(C(=O)C[n+]2cc(-c3ccccc3)n3c2CCCCC3)cc1` as the compound, how does the max response, negative = inhibition read?
A: -4.64% (inactive)

Q: With `CN(C)CCOC1c2ccccc2-c2ccccc21` as the compound, how does the max response, negative = inhibition read?
A: -17.2% (inactive)

Q: How did the max response, negative = inhibition turn out when `CC(=O)NC1CC2CCCC(C1)N2CC(=O)Nc1ccccc1` (stereo unspecified) was run?
A: -23% (inactive)

Q: For `Cc1cccc(C)c1NC(=O)C(c1cccc(F)c1)N1CCN(C)CC1` (stereo unspecified), which max response, negative = inhibition is on record?
A: -13.2% (inactive)

Q: `COc1ccc(S(=O)(=O)/N=C2\C=C(NS(=O)(=O)c3ccccc3)C(=O)c3ccccc32)cc1` was tested. Which max response, negative = inhibition did it give?
A: -59.6% (active)
